From PubChem BioAssay AID1209 (Sanford-Burnham Center for Chemical Genomics, 2008)
Among all 190,000 compounds or so, about 810 (0.43%) were called active. The entries come from a sample that favours actives as a whole. A number with no mark means an inactive call. Rule as the data show it: active = inhibition above about 50%; inactive = the rest.

Each compound was assayed against Mannose-6-phosphate isomerase (Homo sapiens) (UniProt P34949) (assay: inhibitors of human PMI, primary screen, biochemical, fluorescence intensity, coupled assay (AID 1209;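 also: plate controls were DMSO vehicle for no effect and wells lacking substrate for full effect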)). Conditions: purified PMI enzyme, at 20 µM, hits give high values.
Sequence of Mannose-6-phosphate isomerase (Homo sapiens) (P34949 whole entry, looked up): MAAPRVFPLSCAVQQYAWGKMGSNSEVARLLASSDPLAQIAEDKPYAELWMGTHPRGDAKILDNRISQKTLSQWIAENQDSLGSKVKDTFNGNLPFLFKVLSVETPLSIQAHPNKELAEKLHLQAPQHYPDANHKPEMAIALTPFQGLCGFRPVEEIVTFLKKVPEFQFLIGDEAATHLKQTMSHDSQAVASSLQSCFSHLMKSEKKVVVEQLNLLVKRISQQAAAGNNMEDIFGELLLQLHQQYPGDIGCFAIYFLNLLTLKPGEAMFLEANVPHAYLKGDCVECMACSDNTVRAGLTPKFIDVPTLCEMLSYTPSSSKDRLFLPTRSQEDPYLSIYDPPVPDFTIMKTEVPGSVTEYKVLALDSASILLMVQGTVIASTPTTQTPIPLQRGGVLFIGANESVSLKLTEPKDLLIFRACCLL

Point of comparison: `O=C(c1cn[nH]c1)c1cc(F)ccc1O`, inhibition 12.2%. Against it:
- C=CCOC(=O)C1=C(C)NC(SCC(=O)NC(=O)OCC)=C(C#N)C1c1cccnc1 (configuration not stated) — lower, -29.7%
- CCc1ccc2nc(NC(=O)Cn3cnc4ccccc4c3=O)sc2c1 — lower, -4%
- O=c1[nH]c2cc3c(cc2cc1C(c1nnnn1CC1CCCO1)N1CCCC1)OCO3 (configuration not stated) — lower, -6.3%
- CCN(CC)S(=O)(=O)c1ccc(OC)c(NC(=O)c2cc3c(=O)n4ccccc4nc3s2)c1 — lower, 10%
- Cc1ccc2nc(-c3cccnc3SCC(=O)N3c4ccccc4CC3C)[nH]c2c1 (configuration not stated) — lower, 9.6%
- C/C(=N\NC(=O)CSCc1ccc(Cl)cc1)c1ccc(NC(=O)c2ccccc2)cc1 — lower, -2.3%
- O=C(N/N=C/c1ccncc1)c1nc(-c2ccccc2)n2c1CCCCC2 — lower, 5.7%
- CN(C)S(=O)(=O)N1CCC(CO)(Cc2cccc(C(F)(F)F)c2)CC1 — lower, 3%
- Cc1ccsc1C=C1C(=O)c2ccccc2C1=O — lower, 1.2%
- O=C(COC(=O)c1ccc(S(=O)(=O)N2CCCC2)cc1)Nc1cccnc1Cl — lower, -7.2%
- CCOC(=O)c1ccc(NC(=O)CCC2COc3ccccc3O2)cc1 (configuration not stated) — higher, 14.5%
- COc1ccc(-n2c(CN3CCC(C)CC3)nc3ccc([N+](=O)[O-])cc3c2=O)c(OC)c1 — lower, 2.1%
- COc1cc2c(=O)c(-c3ccc(O)cc3)coc2cc1OC1OC(CO)C(O)C(O)C1O (configuration not stated) — lower, 3.2%
- O=c1c(-c2ccc(O)cc2)coc2cc(OC3OC(CO)C(O)C(O)C3O)ccc12 (configuration not stated) — lower, -7.2%
- COc1ccc2[nH]c(=O)c(CN(Cc3cccs3)C(=S)Nc3ccccc3)cc2c1 — higher, 22.8%
- CCN(CC)C(=O)CSc1nnc(COc2ccc(OC)cc2)n1N — lower, 1.7%
- COc1ccc(OCc2nnc(SCC(=O)O)n2N)cc1 — lower, 4.6%
- CC(=O)c1c(C)nc(-c2ccc(OCC(=O)Nc3ccccc3)cc2)n1O — lower, -7.9%
- CCS(=O)(=O)c1ccc2oc(Nc3ccc(OC)cc3)nc2c1 — lower, -4.5%
- CCS(=O)(=O)c1ccc2oc(Nc3ccc(C(C)(C)C)cc3)nc2c1 — higher, 15.9%
- O=C(NNC(=O)c1sccc1-n1cccc1)c1ccc(F)cc1 — lower, 0.7%
- CCCCOc1ccc(CSc2nnc(C)n2N)cc1[N+](=O)[O-] — lower, -8.7%
- O=C(Nc1ccc(F)cc1)c1ccc(Cn2cnnn2)cc1 — lower, -9.3%
- CC(=O)N(C)c1nnc(-c2ccccn2)s1 — lower, -0.7%
- COCC(=O)N(C)c1nnc(-c2cnccn2)s1 — lower, -3.9%
- CCCc1cc(=O)[nH]c(SCc2ccccc2)n1 — higher, 13.6%
- O=C(CSc1nc2ccccc2c(=O)n1CCCN1CCOCC1)N1CCN(c2ccccc2)CC1 — lower, -4.4%
- Cc1ccccc1NS(=O)(=O)c1ccc(C(=O)OCC(=O)NCC(C)C)cc1 — lower, -11.1%
- COc1ccc(OCc2nnc3n2N=C(c2ccc(OC)cc2)CS3)cc1 — lower, -9.9%
- c1ccc(OCc2nnc3n2N=C(c2ccccc2)CS3)cc1 — higher, 47.7%
- CCc1ccccc1NC(=O)N1CCC(NC(=O)C(Cc2ccccc2)NC(C)=O)CC1 (configuration not stated) — lower, -12.4%
- CC(C)[C@H](NC(=O)c1ccccc1)C(=O)OCC(=O)N1CC(=O)Nc2ccccc21 — higher, 14.2%
- CCCCNC(=O)CSc1nc2ccccc2n1S(=O)(=O)c1ccc(Cl)cc1 — lower, -2.1%
- COc1ccc(-c2nc(SC)n(C)c(=O)c2C#N)cc1OC — higher, 13.4%
- O=C1C[C@@H](c2ccc(O)cc2)Oc2cc(O)cc(O)c21 — lower, 10.6%
- O=C1CC(c2ccc(O)cc2)Oc2cc(O)cc(O)c21 (configuration not stated) — lower, 11.5%
- Cc1cccc(C(=O)NC2CC3CCCC(C2)N3S(=O)(=O)c2ccccc2)c1 (configuration not stated) — the same, 12.2%
- CCOCc1[nH]c(=S)[nH]c(=O)c1Cc1ccc(OCC(C)C)cc1 — lower, -4%
- O=C(C1CCCN(CCCc2ccccc2)C1)N1CCCCCC1 (configuration not stated) — lower, -9.9%
- CC1=CC(=O)c2ccccc2C1=O — lower, -57.7%
- CC1=CC(=O)C=C(C)C1=NOC(=O)/C=C\c1ccccc1 — higher, 17.8%
- CC1=CC(=O)C=C(C)C1=NOc1ccccc1[N+](=O)[O-] — higher, 25.5%
- Cc1ccc(S(=O)(=O)ON=C2CCN(S(=O)(=O)c3ccccc3)CC2)cc1 — lower, 8%
- CC(=O)N1C(C)(C)CC(=NOS(=O)(=O)c2ccccc2)CC1(C)C — lower, -17.4%
- CC1=C/C(=N\OC(=O)/C=C/c2ccccc2)C(C)=CC1=O — lower, 3.5%
- O=S(=O)(O/N=C1\CCCc2ccccc21)c1ccccc1 — lower, -1.2%
- CC1=CC(=O)C(C(C)C)=CC1=NC(=O)c1ccc(C)cc1 — higher, 46.6%
- CC1CCN(C(=O)c2ccc(SCc3ccccc3F)c([N+](=O)[O-])c2)CC1 — higher, 20%
- O=C(O)CCCC(=O)Nc1cc([N+](=O)[O-])ccc1O — lower, 9.3%
- COc1ccc(O)c(/C=N/NC(=S)Nc2cccc(S(=O)(=O)N(C)C)c2)c1 — lower, -10.9%
- COc1ccc(C(=O)N/N=C(/C)c2cccc(NC(=O)C(F)(F)F)c2)cc1 — lower, 0.4%
- CC(C)(C)c1ccc(S(=O)(=O)O/N=C2/CCCCC2c2ccc([N+](=O)[O-])cc2[N+](=O)[O-])cc1 (configuration not stated) — lower, 7.7%
- CCN(CC)Cc1cc(NC2=NS(=O)(=O)c3ccccc32)ccc1OC(=O)c1ccccc1 — lower, -5.8%
- CC(C)(C)c1ccc(C(=O)NNC(=S)NCC2CCCO2)cc1 (configuration not stated) — lower, -0.9%
- O=C1c2ccccc2C(=O)N1CCSc1n[nH]c(=S)s1 — lower, -5.1%
- Cc1nn(-c2ccccc2)c(Cl)c1C(=O)Nc1ccc(N2CCOCC2)cc1 — lower, -17.1%
- COc1ccc(S(=O)(=O)NN=C2CCCCC2)cc1 — lower, -30.4%
- COc1ccc(-n2nc(C(=O)NCC(=O)NCc3ccco3)c3ccccc3c2=O)cc1 — lower, 0.1%
- Fc1ccc(C2=Nn3c(Cc4ccccc4)nnc3SC2)cc1 — lower, 11.2%
- c1ccc(Cc2nnc3n2N=C(c2ccccc2)CS3)cc1 — higher, 13.3%
- O=C(COC(=O)c1cccnc1Cl)Nc1ccccc1OC(F)F — lower, -0.4%
- CCC(C)(C)NC(=O)C(c1cccn1C)N(C(=O)Cn1nnc2ccccc21)c1ccccc1OC (configuration not stated) — lower, -6.8%
- N#Cc1cn(CCOC(=O)c2cccc(C(F)(F)F)c2)c(=O)[nH]c1=O — lower, 4.3%
- CCN1CCN(c2nc3ccccc3nc2C(C#N)C(=O)OCc2ccccc2)CC1 (configuration not stated) — lower, 8.9%
- O=C(Oc1ccc(-c2cnc3ccccc3n2)cc1)c1ccco1 — lower, 0.2%
- COC(=O)c1ccc(OC(=O)c2ccco2)cc1 — lower, -5%
- Cc1cccc(-n2nnnc2SCC(=O)c2cc(C)n(Cc3ccco3)c2C)c1 — lower, -2.6%
- CC(=O)Nc1nc2c(c3c1c(=O)oc1ccccc13)CCCCC2 — lower, -2.8%
- CCOc1ccc(CONS(=O)(=O)c2ccc(NC(C)=O)cc2)cc1Cl — higher, 16.3%
- C[N+]1(CC#CC(O)(c2ccccc2)c2ccccc2)CCCC1 — higher, 21.6%
- CC12CCC3(CO)COC(c4ccccc4O1)C2C3 (configuration not stated) — lower, 3.4%
- C=CCN(CC=C)C(=O)Nc1ccc2nc(C)sc2c1 — lower, 8.1%
- CCOC(=O)N1CCN(C(=O)c2ccc(S(=O)(=O)NCc3ccco3)cc2)CC1 — lower, -4.2%
- Cc1ccc(NC(=O)c2ccc(N/N=C/c3cccc(O)c3)c([N+](=O)[O-])c2)cc1 — lower, 5.1%
- O=c1[nH][nH]c(-c2ccccc2)c1C=Nc1ccc(Cl)cc1 — lower, -4.3%
- Cn1cnnc1SCC(=O)Nc1ccccc1F — lower, -2%
- Cc1cccc(NC(=S)NNC(=O)c2csc(C)c2)c1 — lower, -3.7%
- CCc1cc(C(=O)NNC(=S)Nc2ccccc2C)cs1 — lower, -8.6%
- O=C(Nn1cnnc1)C1CCCN1S(=O)(=O)c1ccc(F)cc1 (configuration not stated) — lower, -3.3%
- Cc1ccc(NC(=O)CSc2nnc(C)n2-c2ccccc2)cc1 — lower, -1.7%
- Cc1ccc(-n2c(=O)[nH]c3ncccc3c2=O)cc1 — higher, 12.9%
- Oc1ccc(C=Nc2cccc3ncccc23)c(O)c1 — higher, 46.8%
- Cc1ccc(N=Cc2ccc(O)cc2O)cc1F — lower, 9.4%

With `O=c1c(O[C@@H]2O[C@H](CO)[C@@H](O)[C@H](O)[C@H]2O)c(-c2ccc(O)c(O)c2)oc2cc(O)cc(O)c12` the inhibition was 62.8% (active).
With `COc1ccc(OCc2nnc(SCC(=O)N(C)Cc3ccccc3)n2N)cc1` the inhibition was 50.1% (active).
In the case of `CCS(=O)(=O)c1ccc2oc(Nc3ccc(C(C)C)cc3)nc2c1`, the inhibition is reported as 63.4% (active).
In the case of `COCC(=O)N(C)c1nnc(-c2ccccn2)s1`, the inhibition is reported as 102% (active).
With `COc1ccccc1C1=Nn2c(COc3ccccc3)nnc2SC1` the inhibition was 67.8% (active).
For `O=C(O[C@@H]1Cc2c(O)cc(O)cc2O[C@@H]1c1cc(O)c(O)c(O)c1)c1cc(O)c(O)c(O)c1`, the inhibition was 67.2% (active).
In the case of `CC1=C/C(=N\OS(=O)(=O)c2ccccc2)C(C)=CC1=O`, the inhibition is reported as 106% (active).
In the case of `CC1=C/C(=N\OS(=O)(=O)c2ccccc2)C=CC1=O`, the inhibition is reported as 96.1% (active).
With `CC1=C/C(=N\OS(=O)(=O)c2ccccc2)C(C(C)C)=CC1=O` the inhibition was 78.5% (active).
`c1ccc(-c2ccc(C3=Nn4c(Cn5nnc6ccccc65)nnc4SC3)cc2)cc1` was tested, and the inhibition was 50.3% (active).
In the case of `CC1(C#CC[N+]2(C)CCCCC2)CCC2C(O1)c1ccccc1OC2(C)C` (configuration not stated), the inhibition is reported as 105% (active).
For `Cc1cc(C(=O)NNC(=S)Nc2ccccc2C)cs1`, the inhibition was 70.7% (active).
In the case of `Oc1ccc(C=Nc2ccc3ncccc3c2)c(O)c1`, the inhibition is reported as 68.4% (active).
